From PubChem BioAssay
HttQ103 aggreg: mutant huntingtin aggregation inhibition. 220,000 compounds, 1.1% hits. PC12 HttQ103-GFP aggregates, Acumen cytometry, 40 h. Potency, µM (series often up to 46.1 µM), most hits filed as inhibitors; also: nearly all actives have a fitted effect of over 60% in size
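PC12 cells stably carrying ecdysone-inducible HTT exon 1 Q103–GFP were induced with tebufenozide (100 nM final) and treated with library compounds in titration. GFP aggregates in lysates were counted by laser scanning cytometry.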
HPGD inh: inhibitors of human 15-hydroxyprostaglandin dehydrogenase (HPGD); purified HPGD, NADH fluorescence kinetic, PGE2 substrate; Potency, µM, usual class: inhibitors; 150,000 compounds, 4.3% hits; active = well fitted inhibition curve with a large enough effect, not every such curve was filed as active; inconclusive = small, poorly fitted or top-dose-only effect, or another doubt; inactive = no such curve, though single readings can be large or run the other way
Target sequence (P15428 whole entry, looked up): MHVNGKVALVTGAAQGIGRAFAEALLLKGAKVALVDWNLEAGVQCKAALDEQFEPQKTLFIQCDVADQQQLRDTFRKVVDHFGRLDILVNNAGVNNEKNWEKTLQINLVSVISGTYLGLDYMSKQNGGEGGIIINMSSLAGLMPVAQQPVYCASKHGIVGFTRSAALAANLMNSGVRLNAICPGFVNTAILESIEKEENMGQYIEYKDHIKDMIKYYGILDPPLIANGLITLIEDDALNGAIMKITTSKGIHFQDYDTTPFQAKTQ
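NADH formation kinetics: reaction with 30 uM PGE2 and 1 mM NAD+ (final), 20 nM enzyme, Tris-HCl pH 8 with Tween 20, after 15 min compound preincubation at room temperature. Fluorescence change, last versus first of five reads.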
IMPase inh: membrane-permeable compound that blocks inositol monophosphatase; CHO-M1 cells, IP1 accumulation, HTRF TR-FRET ratio; 120,000 tested, under 10 active; inhibition (IP1 accumulation), % at 46.1 µM; P97697; AID 901; active = well fitted curve in the direction sought with a large enough effect in the signal ratio, not every such curve was filed as active; inconclusive = small, poorly fitted or top-dose-only effect, or a change in a side signal; inactive = no such curve, though single readings can be large or run the other way; the % refers to the signal ratio;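 also: cells stimulated with carbachol in lithium chloride buffer; higher means more IMPase inhibition seen as more IP1 and lower FRET ratio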
Target sequence (P97697 whole entry, looked up): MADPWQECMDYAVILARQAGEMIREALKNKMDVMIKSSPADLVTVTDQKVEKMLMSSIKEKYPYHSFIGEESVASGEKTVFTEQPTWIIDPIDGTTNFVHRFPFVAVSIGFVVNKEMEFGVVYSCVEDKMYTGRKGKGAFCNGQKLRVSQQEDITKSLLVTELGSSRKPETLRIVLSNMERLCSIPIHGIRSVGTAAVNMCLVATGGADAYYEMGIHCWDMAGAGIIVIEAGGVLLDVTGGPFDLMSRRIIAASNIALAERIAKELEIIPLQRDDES
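Cellular IMPase inhibition is scored as a rise in cytosolic IP1, detected by competitive TR-FRET between d2-labelled IP1 and a europium anti-IP1 antibody. M1-expressing CHO cells were stimulated with carbachol for 30 min at 37C, with lithium (50 mM LiCl) present in the buffer.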
HTT ATP protect: cytoprotection in Huntington HTT-Q103 PC12 cell model. PC12 HTT-Q103 induced, cytoprotection, ATP luminescence, 40 h. Potency, µM (series often up to 56.4 µM), most hits filed as activators. 230,000 compounds, 0.14% hits. AID 1471; also: nearly all actives have a fitted effect of over 45% in size
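Stable PC12 Q103-GFP cells in serum-supplemented, phenol red-free DMEM; induction by tebufenozide at 100 nM final; compound dose series; cell viability quantified luminescently from ATP.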
IMPase Li inh: membrane-permeable IMPase blocker, potentiated with lithium; Potency, µM (top dose mostly 59.4 µM), actives largely listed as inhibitors; CHO-M1 cells, IP1 TR-FRET (IP-One), carbachol + lithium; 210,000 compounds, 0.35% hits; AID 1457;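 also: IP1 builds up when IMPase is blocked and the TR-FRET signal falls; nearly all actives have a fitted effect of over 50% in size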
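CHO-M1, 2000 cells/well, 16–30 h culture; cpd + low Li+, 30 min 37C; lysis with d2-IP1/Eu-anti-IP1 Ab, 10 min RT; TR-FRET 665/620 ratio and 620 channel; AC50 via Hill.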
ALDH1A1 inh: ALDH1A1 (human) enzyme inhibition; Purified ALDH1A1, NADH fluorescence, propionaldehyde substrate; Potency, µM (series often up to 75.3 µM), actives largely listed as inhibitors; 220,000 compounds, 7.3% hits; AID 1030; active = well fitted inhibition curve with a large enough effect, not every such curve was filed as active; inconclusive = small, poorly fitted or top-dose-only effect, or another doubt; inactive = no such curve, though single readings can be large or run the other way
Hits are given with their value; . = inactive; ? = inconclusive; / = no result shown; [ ] = another dose, or the depositor's remark. Compounds with a hit are over-represented: about 9.4% of the library has one in this group of screens. Unless noted, calls follow the shape of the dose curve; as a rule, active = well fitted curve in the direction sought with a large enough effect; inconclusive = small, poorly fitted or top-dose-only effect, or another doubt; inactive = no such curve, though single readings can be large; an effect the other way counts as inactive or inconclusive.

SMILES	HttQ103 aggreg	HPGD inh	IMPase inh	HTT ATP protect	IMPase Li inh	ALDH1A1 inh
CC(C)(C)c1ccc(-c2n[nH]c(=S)n2/N=C/c2ccncc2)cc1	.	11µM	/	.[0.074 µM]	.	.
O=C(CN1CCCCC1)Nc1cccc(Oc2ccccc2)c1	.	28.2µM	.	.	.	.
Cc1ccccc1NC(=O)c1c(NC(=O)C(C)Oc2cccc(Cl)c2)sc2c1CCCC2 (centres undefined)	/	/	.	/	/	/
CCn1c(C)cc(/C=C2/NC(=O)N(Cc3ccccc3F)C2=O)c1C	.	?	/	/	.	1.78µM
Cc1ccc(N2C(=O)CS/C2=C(\C(Cl)=C(Cl)Cl)[N+](=O)[O-])cc1	?	.	.	.[10 µM]	.	20µM
CCOC(=O)C1CCCN(Cc2ccc3c(c2)OCO3)C1 (centres undefined)	.	.	?	.[0.074 µM]	.	12.6µM
Cc1ccc(Cn2nnc3c(=O)n(CC(=O)N4CCCc5ccccc54)cnc32)cc1	.	.	.	.[10 µM]	.	.
CCN(CC)c1ccc(/C=N/NC(=O)c2ccc3nc[nH]c3c2)cc1	.[9.22 µM]	/	/	.[10 µM]	/	?
COc1ccc(C(=O)c2sc(Nc3ccccc3)c(C(=O)Nc3ccc(OC)c(OC)c3)c2N)cc1	.	.	.	.	.	18µM
Cc1cccc(C(=O)N2CCN(c3ccc(C(F)(F)F)cn3)CC2)c1C	16µM	.	.	.	.	.
CC(C)(C)C1CCc2sc(-c3nnc(CCl)o3)cc2C1 (centres undefined)	.	/	/	.[10 µM]	.	22µM
COC(=O)c1ccc(NC(=S)N2CCN(Cc3ccc(Cl)cc3)CC2)cc1	.	40µM	.	.	.	.
Cc1noc(C)c1-c1nccc(NCc2ccccc2)n1	/	/	/	.	.	.
COc1ccc(CNC(=O)c2c([S-])n(-c3ccc(C)cc3)c3cccc[n+]23)cc1	.	/	/	.	?	?
CCSc1nnc2c(n1)OC(c1cc(OC)c(OC)c(OC)c1)Nc1ccccc1-2 (centres undefined)	/	/	.	/	/	/
COc1ccc(O)c(-c2[nH]ncc2C(=O)c2ccccc2C)c1	.	.	.	.	.	13µM
CCCCCCCCCCCCCCCC(=O)NC[C@@H](COP(=O)([O-])OCC[N+](C)(C)C)OCC	/	/	.	.[1.9 µM]	/	/
CC(C)CC(=O)Nc1ccc2c(c1)OCO2	/	/	/	/	.	.
CC1CCCN(C(=O)c2ccc3c(=O)n(C4CCCC4)c(=S)[nH]c3c2)C1 (centres undefined)	?	/	/	.	.	3.5µM
Cc1ccc(NC(=O)COC(=O)CCc2ccc(S(=O)(=O)N3CCOCC3)cc2)cc1F	.	/	/	.	.	?
C=CC(=O)OCCOCCOC(=O)C=C	/	.	/	.	.	25µM
COc1cc(Cl)c(C)cc1NC(=S)NN	.	/	/	.	.	11µM
O=c1cc(-c2ccccc2Cl)oc2c([N+](=O)[O-])c(O)cc(O)c12	1.78µM	28.2µM	/	?	.	.
Cc1cc(O)c2c(c1)OC1(C)CCC3C(C)(C)CCCC34COC2C14 (centres undefined)	.	/	/	.	/	/
Clc1ccccc1C1=CC(c2ccco2)n2nnnc2N1 (centres undefined)	.[9.22 µM]	/	/	.[10 µM]	.	13µM
SMILES	HttQ103 aggreg	HPGD inh	IMPase inh	HTT ATP protect	IMPase Li inh	ALDH1A1 inh
O=C(NN1C(=O)/C(=C/C=C/c2ccco2)SC1=S)c1ccncc1	.[9.22 µM]	/	/	.[10 µM]	/	/
Cc1ccc([N+](=O)[O-])c(C)c1	/	.	/	.	.	.
O=C(CN1C(=O)NC2(CCCCCCC2)C1=O)NCc1ccc2c(c1)OCO2	.	32µM	.	.	.	.
Cc1cc(C)n(CCc2nc(-c3ccc(C)o3)cs2)n1	.	25µM	.	.	.	4µM
CN(C)S(=O)(=O)c1ccc(NC(=O)CCNC(=O)c2ccc([N+](=O)[O-])cc2)cc1	.	/	/	.[10 µM]	.	10µM
O=C(COC(=O)c1ccccc1C(=O)c1ccc(Cl)c([N+](=O)[O-])c1)NC1CC1	?	/	/	.	.	.
Cc1cc(C)c2cc3c(N)c(C(=O)N4CCc5ccccc5C4)sc3nc2c1	.	7.08µM	.[1.84 µM]	.[10 µM]	.	.
N#CCCN(C(=O)c1ccco1)c1ccccc1	.	/	.	.	/	.
NC(=O)c1c(NC(NC(=O)c2ccco2)(C(F)(F)F)C(F)(F)F)sc2c1CCCC2	.	.	.	.	.	32µM
Cc1c(NC(=O)c2ccc(COc3ccc4ccccc4c3)o2)c(=O)n(-c2ccccc2)n1C	.	35.5µM	.	.[0.074 µM]	.	?
Oc1c(CN2CCc3ccccc3C2)cc(Cl)c2cccnc12	?	.	.	.	.	.
O=C(COC(=O)Cc1ccc(S(=O)(=O)N2CCOCC2)s1)Nc1ccc2c(c1)OCO2	.[9.22 µM]	.	.	.	.	20µM
CCCCCCCCCCCC(=O)NC(Cc1ccc(OC)c([N+](=O)[O-])c1)C(=O)O (centres undefined)	.[9.22 µM]	/	/	.[10 µM]	/	/
NC(N)=NS(=O)(=O)c1ccc(NC(=S)NC(=O)c2sc3ccccc3c2Cl)cc1	.	.	/	.[10 µM]	.	?
O=C1/C(=C/c2ccccc2)[C@@H](NC2CCCCC2)c2ccccc21	/	.	/	.[10 µM]	.	.[13.5 µM]
CCOC(=O)c1ccc(NC(=S)NNC(=O)COC)cc1	.	.	/	.[10 µM]	.	8.9µM
O=C(Cn1c(-c2ccccc2)noc1=O)N1CCC(Cc2ccccc2)CC1	.[9.22 µM]	/	/	.[10 µM]	.	.
COc1ccccc1Nc1nnc(SCC2CCCCO2)s1 (centres undefined)	?	/	/	.	.	31.6µM
Cc1cc(C)nc(NS(=O)(=O)c2ccc(NC(=O)c3ccc4c(c3)OCCO4)cc2)n1	.	/	/	.	.	25.1µM
Cc1cccc(C)c1NC(=O)CSc1nnc(-c2ccco2)c(-c2ccco2)n1	.	28.2µM	.	.	.	7.08µM
OCC1OC(C#Cc2ccccc2)C=CC1OCc1ccccc1 (centres undefined)	/	/	/	.[10 µM]	/	.[13.5 µM]
CC(=O)C[C@H](O)[C@@H](NC(=O)OC(C)(C)C)C(C)C	/	/	/	.[10 µM]	/	.[13.5 µM]
CCCCC[C@H](O)/C=C/C=C\C/C=C\C=C\[C@@H](O)CCCC(=O)O	/	.	/	.	.	.
COc1ccc(NC(=O)c2sc3nc(C)c(C(=O)Nc4ccc(C)cc4C)c(-c4sccc4C)c3c2N)cc1	/	/	.	/	/	/
CC(C)(C)SCCNS(=O)(=O)c1ccccc1	.[9.22 µM]	.	.	.	.	?
